Test systems include SR leukemia; RPMI-8226 leukemia; OVCAR-8 ovarian; OVCAR-5 ovarian; OVCAR-4 ovarian; SK-OV-3 ovarian; IGROV1 ovarian; OVCAR-3 ovarian; HS 578T breast; NCI/ADR-RES ovarian.
Common to all, as to test: NCI-60 one-dose screen, 48 h (100 = growth as untreated, 0 = no growth, -100 = all killed)
Common to all, as to conditions: 10 µM unless noted

Structures are written as SMILES. The panel holds about 83,000 compounds, 20% with a hit somewhere; the sample as a whole holds those more often.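 Cells were grown in 96-well plates and exposed to the test compound at a single concentration for 48 hours; results are reported as percent growth, with values below 10 considered active.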 A number with no mark means an inactive call. Activity calls are given as the source filed them.

As to `Cn1c(/C(C#N)=C/c2ccc3ccccc3c2)cc2ccccc21`, the growth in the test with SR leukemia is 19.5%; in the test with RPMI-8226 leukemia, 5.55% (active); in the test with OVCAR-8 ovarian, 30.3%; with OVCAR-5 ovarian, 34.4%; with OVCAR-4 ovarian it was 56.5%; in the test on SK-OV-3 ovarian, 58.8%. Further, the growth in the test on IGROV1 ovarian is 21.2%; in the test with OVCAR-3 ovarian, -0.996% (active); in the test with HS 578T breast, 23.8%; with NCI/ADR-RES ovarian it was -18.4% (active).
For the compound `CCCCCCCC(=O)SCC/C=C/[C@@H]1CC(=O)NCc2cccc(n2)CN(Cc2ccc(Cl)cc2)CC(=O)N[C@@H](C(C)C)C(=O)O1`, the growth was 8.39% (active) in the test on SR leukemia; 8.51% (active) with RPMI-8226 leukemia; -0.619% (active) in the test on OVCAR-8 ovarian; -5.64% (active) with OVCAR-5 ovarian; 28% in the test on OVCAR-4 ovarian; -24.5% (active) in the test on SK-OV-3 ovarian. The growth is 10.9% in the test on IGROV1 ovarian, 3.13% (active) with OVCAR-3 ovarian, -5.68% (active) in the test with HS 578T breast and 13% in the test on NCI/ADR-RES ovarian.
As to `Cc1cccc(C)c1NC(=O)CSC(=S)N1CCCCC1`, the growth in the test with SR leukemia is 101%; in the test on RPMI-8226 leukemia it was 104%; in the test with OVCAR-8 ovarian, 105%; in the test with OVCAR-5 ovarian it was 101%; in the test on OVCAR-4 ovarian, 106%; with SK-OV-3 ovarian, 110%. For the same compound, the growth with IGROV1 ovarian was 90.7%; with OVCAR-3 ovarian, 103%; in the test with HS 578T breast it was 96.8%; in the test with NCI/ADR-RES ovarian, 103%.
As for `C=C(C)[C@@H]1CC[C@]2(CN)CC[C@]3(C)[C@H](CC[C@@H]4[C@@]5(C)CCC(=O)NC(C)(C)[C@@H]5CC[C@]43C)[C@@H]12`, the growth is -27.1% (active) in the test with SR leukemia; 37.9% with RPMI-8226 leukemia; 66.5% with OVCAR-8 ovarian; 97.8% in the test with OVCAR-5 ovarian; 70.7% in the test with OVCAR-4 ovarian; 92% in the test with SK-OV-3 ovarian. For the same compound, the growth with IGROV1 ovarian is 70.3%; with OVCAR-3 ovarian it was 88%; with HS 578T breast, 84.1%; in the test on NCI/ADR-RES ovarian, 70%.
On to `COc1ccc(/C=C/C(=O)NCC(C)O)cc1` (stereo not given), for which the growth in the test with SR leukemia was 105%; with RPMI-8226 leukemia, 105%; in the test on OVCAR-8 ovarian, 97.9%; in the test with OVCAR-5 ovarian, 89.2%; in the test on OVCAR-4 ovarian it was 104%; in the test with SK-OV-3 ovarian, 87.8%. In addition, the growth in the test with IGROV1 ovarian is 93.2%; with OVCAR-3 ovarian, 103%; with HS 578T breast, 94.4%; in the test with NCI/ADR-RES ovarian, 106%.
In the case of `C=C(C)[C@@H]1CC[C@]2(C(=O)N3CCCNCC3)CC[C@]3(C)[C@H](CC[C@@H]4[C@@]5(C)CCC(=O)C(C)(C)[C@@H]5CC[C@]43C)[C@@H]12`, the growth with SR leukemia is 8.04% (active); in the test with RPMI-8226 leukemia it was 92%; with OVCAR-8 ovarian it was 95.6%; in the test with OVCAR-5 ovarian it was 106%; in the test on OVCAR-4 ovarian it was 92.3%; in the test on SK-OV-3 ovarian it was 106%. In addition, the growth in the test with IGROV1 ovarian was 93.6%; with OVCAR-3 ovarian, 98.8%; in the test with HS 578T breast, 94.2%; with NCI/ADR-RES ovarian it was 91.8%.
Regarding `N#C/C(=C\c1ccc(-c2ccccc2)o1)c1nc(-c2ccco2)cs1`, the growth with SR leukemia is 103%; with RPMI-8226 leukemia, 49.6%; with OVCAR-8 ovarian, 96.9%; in the test on OVCAR-5 ovarian, 53.8%; with OVCAR-4 ovarian, 11%; with SK-OV-3 ovarian, 97.2%. Moreover, the growth with IGROV1 ovarian was 43.1%; in the test on OVCAR-3 ovarian, 78.7%; with HS 578T breast, 95.7%; with NCI/ADR-RES ovarian, 95.5%.
With `Cc1cc(C)c(NC(=O)c2sc3nc4c(cc3c2N)CCCC4)c(C)c1`, the growth with SR leukemia is 7.8% (active); in the test on RPMI-8226 leukemia, 55.2%; in the test with OVCAR-8 ovarian, 62.3%; in the test on OVCAR-5 ovarian, 90.8%; in the test on OVCAR-4 ovarian, 60.9%; in the test with SK-OV-3 ovarian, 51.3%. The growth is 62.5% in the test with IGROV1 ovarian, 18.1% in the test with OVCAR-3 ovarian, 46.2% in the test on HS 578T breast and 18.4% in the test with NCI/ADR-RES ovarian.
On to `COc1cc2c(cc1-c1c(C)noc1C)ncc1nc(C3CCC(F)(F)CC3)n([C@@H](C)COC(F)F)c12`, for which the growth is 24.7% in the test with SR leukemia; 17.3% with RPMI-8226 leukemia; 46.1% in the test with OVCAR-8 ovarian; 61.9% in the test with OVCAR-5 ovarian; 43.2% in the test with OVCAR-4 ovarian; 7.59% (active) in the test with SK-OV-3 ovarian. The growth was 48.9% in the test on IGROV1 ovarian, 39% in the test with OVCAR-3 ovarian, 8.57% (active) with HS 578T breast and 40.8% with NCI/ADR-RES ovarian.
Take `Cc1nn2c(-c3nc4cc(Cl)c(Cl)cc4[nH]3)c(-c3ccc(F)cc3)nc2s1`: the growth in the test on SR leukemia is 41.1%; with RPMI-8226 leukemia it was 20.6%; with OVCAR-8 ovarian, 8.25% (active); in the test on OVCAR-5 ovarian, 23.8%; with OVCAR-4 ovarian, -60% (active); with SK-OV-3 ovarian, -73.1% (active). Besides, the growth in the test with IGROV1 ovarian was 21.2%; in the test on OVCAR-3 ovarian it was -13.2% (active); with HS 578T breast it was 1.04% (active); with NCI/ADR-RES ovarian, 21.4%.
With `CC1=NN(c2ccc(S(=O)(=O)O)cc2Cl)C(=O)C1`, the growth is 113% in the test on SR leukemia; 104% with RPMI-8226 leukemia; 99.9% with OVCAR-8 ovarian; 94.3% in the test on OVCAR-5 ovarian; 102% in the test with OVCAR-4 ovarian; 105% with SK-OV-3 ovarian. For the same compound, the growth in the test with IGROV1 ovarian is 105%; in the test with OVCAR-3 ovarian, 158%; in the test with HS 578T breast, 131%; with NCI/ADR-RES ovarian, 98.9%.
For the compound `Nc1nc(Br)nc2c1ncn2C1CC(O)C(CO)O1` (stereo not given), the growth in the test on SR leukemia is 52.2%; in the test on RPMI-8226 leukemia, 73.5%; with OVCAR-8 ovarian, 35.9%; in the test with OVCAR-5 ovarian it was 76.3%; with OVCAR-4 ovarian, 81.9%; in the test on SK-OV-3 ovarian, 94.2%. Moreover, the growth was 96.3% in the test with IGROV1 ovarian, 80.9% with OVCAR-3 ovarian, 91.7% in the test with HS 578T breast and 22.3% in the test on NCI/ADR-RES ovarian.
As for `Oc1cccc2ccc(N/N=C/c3cc(CN4CCCCC4)c(O)c4ncccc34)nc12`, the growth with SR leukemia was -12.7% (active); with RPMI-8226 leukemia, 0.883% (active); with OVCAR-8 ovarian, 8.27% (active); in the test with OVCAR-5 ovarian it was 36.4%; in the test with OVCAR-4 ovarian, 8.09% (active); in the test with SK-OV-3 ovarian it was -30.5% (active). For the same compound, the growth was 14.3% with IGROV1 ovarian, 7.62% (active) in the test on OVCAR-3 ovarian, 17.1% in the test with HS 578T breast and 8.58% (active) in the test with NCI/ADR-RES ovarian.

The record behind these values is PubChem BioAssay (NCI).
